# Screens (PubChem)
# An excerpt weighted towards active compounds, which were near 28% of everything screened.
# CYP2C9 inhib: blocks human cytochrome P450 2C9 | CYP2C9 Supersomes, luciferin-H conversion, luminescence | inhibition, % at 5 µM | 20% of 96,000 active | AID 777;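 active = blocking of liver enzyme CYP2C9 beyond about 50% at 5 µM, limit read from the data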
# CYP2C19 act: increases human CYP2C19 enzyme activity; P33261; recombinant CYP2C19, luciferin-H EGE luminescence; stronger effect = higher value; 0 = fully inhibited enzyme, 1 = untreated enzyme; activation factor at 5 µM; 96,000 tested, under 10 active; AID 1025;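 active = activation factor of at least 2 at 5 µM in the primary screen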;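 also: 0 = wells with 2.5 mM tranylcypromine and 1 = vehicle-only wells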
# CYP2C9 activ: CYP2C9 (human) activation; P11712; recombinant CYP2C9, luciferin-H conversion, luminescence; stronger effect = higher value; factor 1 = untreated enzyme, 0 = blocked; activation factor at 5 µM; 1.4% of 96,000 active; AID 1024;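 active = activation factor of 2 or more for CYP2C9 at a 5 µM dose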;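 also: 0 = sulfaphenazole-blocked wells and 1 = vehicle-only wells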
# CYP2C19 inhib: blocks human cytochrome P450 2C19 | P33261 | CYP2C19 Supersomes, luciferin-H EGE luminescence, 30 min | inhibition, % at 5 µM | 21% of 96,000 active | AID 778;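 active = CYP2C19 inhibition above a set limit at 5 µM in the primary screen, cut at about 50% in these data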;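 also: plate controls were negative control wells for no effect and 2.5 mM tranylcypromine positive control for full effect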
# D1 allo mod: allosteric modulators of human D1 dopamine receptor | AID 641 | 5.9% of 58,000 active | P21728 | HEK293 D1, CRE-luciferase, dopamine EC30 potentiation; actives deviate in either direction | B-score at 10 µM;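 active = luminescence count or its row- and column-corrected plate score outside the 99.7% band of the plate's sample wells, on either side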
# Target sequence (P21728 whole entry, looked up): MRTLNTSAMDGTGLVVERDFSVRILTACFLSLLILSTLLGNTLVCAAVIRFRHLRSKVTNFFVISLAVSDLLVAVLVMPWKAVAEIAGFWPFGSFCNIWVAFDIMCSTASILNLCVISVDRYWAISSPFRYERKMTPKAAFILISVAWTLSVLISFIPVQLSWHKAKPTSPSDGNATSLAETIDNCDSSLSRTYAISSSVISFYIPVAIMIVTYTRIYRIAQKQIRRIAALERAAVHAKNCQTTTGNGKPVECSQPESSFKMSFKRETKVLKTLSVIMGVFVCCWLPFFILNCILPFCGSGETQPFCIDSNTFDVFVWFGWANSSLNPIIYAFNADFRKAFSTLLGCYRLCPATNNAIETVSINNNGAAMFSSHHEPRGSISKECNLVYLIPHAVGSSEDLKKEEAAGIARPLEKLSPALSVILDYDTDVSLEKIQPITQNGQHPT
# hDAT+cocaine: modulates human dopamine transporter uptake under cocaine | LLC-PK1 hDAT cells, [14C]-dopamine uptake with cocaine IC80; actives deviate in either direction | B-score at 10 µM | 1.3% of 110,000 active | AID 449768;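 active = Z score or B-score, a plate-position-corrected score, falls beyond the plate's 99.7% confidence bounds, in either direction; inactive = both scores lie inside the 99.7% bounds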;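 also: scored against the spread of the other compound wells on the same plate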
# D1 mod confirm: confirmation of human D1 dopamine receptor allosteric modulators. shares compounds with D1 allo mod. HEK293 D1 CRE-luciferase, dopamine EC30 potentiation; stronger effect = higher value. luminescence at 10 µM. 88% of 2,200 active. AID 642;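 active = luminescence in either of two replicates above the same-plate mean plus 3 SD of the low-dose dopamine control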
# D1 ag no DA: secondary test of D1 modulators: activity without dopamine | AID 646 | luminescence at 10 µM | shares compounds with D1 allo mod | 0.8% of 1,900 active | HEK293 D1 CRE-luciferase, luminescence, no dopamine; stronger effect = higher value; in the data active = luminescence above about 3900
# Isoprot counter: alters isoproterenol CRE-luciferase response in HEK293 cells; 63% of 2,200 active; calls only at 10 µM; HEK293 D1 CRE-luciferase, isoproterenol EC30 counter-screen; shares compounds with D1 allo mod;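 active = luminescence in either replicate above plate mean of wells with a partly effective reference agonist dose plus 3 SD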;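 also: isoproterenol raises cAMP through native beta-adrenoceptor Gs so signal bypasses D1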
# The depositor's hits bear a star; i = inactive; / = not tested or not shown; + = active, no number.
SMILES,CYP2C9 inhib,CYP2C19 act,CYP2C9 activ,CYP2C19 inhib,D1 allo mod,hDAT+cocaine,D1 mod confirm,D1 ag no DA,Isoprot counter
Nc1nc(CN2CCN(c3ccccc3)CC2)nc(N2CCCc3ccccc32)n1,60*,0.4,0.4,62*,4*,0.09,8864*,1484,i
Cn1c(=O)[nH]c(=O)c2c1nc(N1CCCCCC1)n2CCCSc1nc2ccccc2o1,83*,0.3,0.2,66*,7.3*,1.4,7696*,1592,+
CNc1nc(OC)nc(N2CCOCC2)n1,15,1,0.9,-5,6*,0.57,19816*,1956,+
CCN1CCN(C(=O)c2ccc(COc3ccc(Cl)cc3)o2)CC1,1,1,1,-3,/,1.2,/,/,/
C#CCN(C#N)c1nc(NCC)nc(NC(C)C)n1,34,0.8,0.7,15,17*,-0.74,18300*,1652,+
O=C(CCSc1ccccc1)Nc1ccc(OCc2ccccc2)cc1,6,1,0.9,-5,/,0.94,/,/,/
CC(=O)n1cc([C@H]2C=C(C(N)=O)O[C@@H](OCc3ccc(CO)cc3)C2)c2ccccc21,/,/,/,/,/,0.76,/,/,/
COC(=O)c1ccsc1NC(=O)C1=COCCO1,5,1.1,1,-6,9.1*,0.81,17084*,1496,+
O=C1CC(SC(=Nc2ccccc2)Nc2ccccc2)C(=O)N1c1cccc2ccccc12 (stereo unspecified),17,0.9,0.8,10,/,0.79,/,/,/
CCN1CCN(c2ccc(-n3c(C)nc4c(cnn4-c4ccccc4Cl)c3=O)cc2)CC1,/,/,/,/,-1.2,/,/,/,/
Cc1ccc(S(=O)(=O)N/N=C/c2ccc(OC3CSC3)cc2)cc1,5,1,1,1,/,-0.4,/,/,/
O=C(OCC#CCSc1nc2ccccc2o1)c1cc2ccccc2o1,/,/,/,/,/,-0.63,/,/,/
CN(c1ccc(C(=O)N2CCOCC2)cc1[N+](=O)[O-])C1CCCCC1,-2,1,1,0,/,0.036,/,/,/
O=C(Oc1cccc(Br)c1)c1cccnc1,-10,1,1.1,3,0.53,0.56,/,/,/
COc1ccc(S(=O)(=O)Cc2ccc(C(=O)NCc3ccccn3)o2)cc1,33,1,0.7,3,0.81,-0.08,/,/,/
O=C(O)CCC1OC(=O)C(O)=C1c1ccccc1 (stereo unspecified),/,/,/,/,/,-2.1,/,/,/
Cc1cccc(-c2c3c(=O)n(C)c(=O)n(C)c3cn2-c2ccccc2O)c1,71*,0.9,0.3,8,5.8*,0.84,9336*,1844,i
CCc1ccc2[nH]c(=O)c(CN(Cc3ccc(F)cc3)C(c3nnnn3CCN3CCOCC3)C(C)C)cc2c1 (stereo unspecified),-1,0.9,1,8,/,/,/,/,/
O=C1CC(c2ccsc2)c2cc3c(cc2N1)OCCO3 (stereo unspecified),42,0.8,0.6,21,5.8*,-1,14472*,1508,i
CCOC(=O)C1CCN(CC(=O)Nc2c(C(=O)OC)[nH]c3cccc(C)c23)CC1,26,0.7,0.7,32,1.4,0.027,/,/,/
CCCc1nc(N2CCOCC2)c(C#N)c2c1CCCC2,72*,0.2,0.3,82*,6.5*,-0.15,7888*,1524,i
N#Cc1nc(N2CCCC2)nc(N2CCCC2)n1,14,1,0.9,2,5.6*,-0.44,16648*,1396,+
O=C1CSC(c2ccccc2)N1CC12CC3CC(CC(O)(C3)C1)C2 (stereo unspecified),-12,0.8,1.1,24,-0.87,0.18,/,/,/
Cc1cccc(C(=O)Nc2oc(-c3ccccc3)cc2C#N)c1,19,1,0.8,-2,/,0.28,/,/,/
COc1ccc(OC)c(C2C(C(C)=O)=C(O)C(=O)N2CCC(=O)O)c1 (stereo unspecified),-12,1.1,1.1,-11,2.7*,0.09,4144,1648,i
